Reference: PubChem BioAssay
For some of these results: Results with a measured potency or affinity are listed apart. The source made the active and inactive calls.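 The calls were made as follows, unless noted: active = compound raising the membrane signal above positive-control mean plus 3 SD in both repeats, and a primary screen hit; inactive = the rest.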

Columns and labels:
[1] = tested on: TRPC4 beta (transient receptor potential cation channel C4), mouse; experiment: activators of mouse TRPC4 channel, confirmation, cell-based, Fluo4 calcium, HEK293 TRPC4beta/mu-opioid, duplicates, 10 µM (AID 2426;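 active = fluorescence ratio normalized to control raised more than 50% in primary screen plus both repeat runs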;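 also: percent rise of integrated ratio over buffer wells lacking compound which define 0%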); conditions: Fluo4 calcium fluorescence, at 10 µM; active compounds read high
[2] = tested on: transient receptor potential cation channel C4 beta (TRPC4), mouse; experiment: activators of mouse TRPC4 channel, confirmation, cell-based, second round, Fluo4, HEK293 TRPC4beta/mu-opioid, 1 µM (AID 2461;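 active = primary screen active and over 50% activation in each of two duplicate runs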;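 as to activation: 0% = wells without test compound as baseline of integrated fluorescence ratio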); conditions: Fluo4 calcium fluorescence, at 1 µM; active compounds read high
[3] = tested on: TRPC4 (transient receptor potential cation channel C4 beta), mouse; experiment: positive allosteric modulators of mouse TRPC4, confirmation, cell-based, second round, Fluo-4, HEK293 TRPC4beta/mu-opioid, 1 µM (AID 2554;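 active = primary screen hit whose fluorescence ratio, in both repeats, exceeds the weak agonist control mean by 3 SD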); conditions: DAMGO EC20, Fluo-4 calcium flux, at 1 µM; active compounds read high
[4] = tested on: TRPC4 beta (transient receptor potential cation channel C4), mouse; experiment: positive allosteric modulators of mouse TRPC4, confirmation, cell-based, Fluo-4, HEK293 TRPC4beta/mu-opioid (AID 2555;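 active = primary screen hit whose calcium fluorescence ratio, in both repeats, exceeds the weak agonist control mean by 3 SD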); conditions: DAMGO EC20, Fluo-4 calcium flux, at 10 µM; active compounds read high
[5] = target: Short transient receptor potential channel 4 (Mus musculus) (UniProt Q9QUQ5); experiment: inhibitors of mouse TRPC4 channel, confirmation, cell-based, Fluo4, HEK293 TRPC4beta/mu-opioid (AID 2636;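 active = calcium signal cut by more than 3 SD below the full-agonist control yet still positive, in both repeats and the earlier primary screen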); conditions: DAMGO, Fluo4 calcium flux, at 10 µM; active compounds read high
Short transient receptor potential channel 4 (Mus musculus), sequence (Q9QUQ5 whole entry, looked up): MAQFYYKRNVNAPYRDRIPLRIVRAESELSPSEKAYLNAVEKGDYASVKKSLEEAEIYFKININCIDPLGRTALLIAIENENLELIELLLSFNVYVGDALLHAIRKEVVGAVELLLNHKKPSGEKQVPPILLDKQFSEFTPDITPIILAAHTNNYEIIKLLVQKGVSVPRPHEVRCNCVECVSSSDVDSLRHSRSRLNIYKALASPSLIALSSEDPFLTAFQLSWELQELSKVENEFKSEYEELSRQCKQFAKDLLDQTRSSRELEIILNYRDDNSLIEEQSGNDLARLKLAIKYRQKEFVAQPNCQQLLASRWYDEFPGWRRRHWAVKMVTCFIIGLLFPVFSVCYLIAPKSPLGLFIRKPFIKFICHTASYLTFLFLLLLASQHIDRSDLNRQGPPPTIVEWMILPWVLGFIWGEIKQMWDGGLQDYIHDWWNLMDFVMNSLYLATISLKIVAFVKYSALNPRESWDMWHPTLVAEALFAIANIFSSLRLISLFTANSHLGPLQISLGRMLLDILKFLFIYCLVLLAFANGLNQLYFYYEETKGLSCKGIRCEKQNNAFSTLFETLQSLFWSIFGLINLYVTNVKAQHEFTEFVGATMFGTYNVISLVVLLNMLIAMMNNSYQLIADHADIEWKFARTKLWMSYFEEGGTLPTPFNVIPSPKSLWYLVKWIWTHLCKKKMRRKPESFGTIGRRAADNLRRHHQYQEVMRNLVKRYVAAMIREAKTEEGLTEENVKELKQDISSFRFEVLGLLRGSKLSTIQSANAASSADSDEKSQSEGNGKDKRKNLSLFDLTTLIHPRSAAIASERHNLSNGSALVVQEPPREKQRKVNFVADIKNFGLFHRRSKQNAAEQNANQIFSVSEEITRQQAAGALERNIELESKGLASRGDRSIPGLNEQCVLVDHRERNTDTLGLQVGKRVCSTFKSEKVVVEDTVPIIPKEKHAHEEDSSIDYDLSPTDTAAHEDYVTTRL

[6] = target: Short transient receptor potential channel 4 (Mus musculus) (UniProt Q9QUQ5); experiment: inhibitors of mouse TRPC4 channel, confirmation, cell-based, second round, Fluo4, HEK293 TRPC4beta/mu-opioid, 1 µM (AID 2637;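 active = calcium signal ratio cut to more than 3 SD under the fully stimulated control mean yet still positive, in both repeats and the primary screen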); conditions: Fluo4 calcium flux, DAMGO, at 1 µM; active compounds read high
[7] = target: Short transient receptor potential channel 4 (Mus musculus) (UniProt Q9QUQ5); experiment: TRPC4 positive allosteric modulators, dose response, cell-based, HEK293 TRPC4/mu-opioid, Fluo-4 calcium, EC20 DAMGO (AID 434941;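 active = earlier screen potentiator hit that boosts the TRPC4 ion channel at some dose, with a dose response; inactive = no potentiation, no dose response, or not a prior hit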;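 also: calcium entry triggered by an EC20 dose of DAMGO at the co-expressed mu-opioid receptor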)
[8] = target: Short transient receptor potential channel 4 (Mus musculus) (UniProt Q9QUQ5); experiment: mouse TRPC4 channel inhibitors, dose response, cell-based, HEK293 TRPC4/mu-opioid, Fluo-4 calcium (AID 434942;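 active = primary screen inhibitor hit that blocks the TRPC4 channel at some tested dose, yielding a dose curve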)
[9] = target: Short transient receptor potential channel 6 (Mus musculus) (UniProt Q61143); experiment: inhibition of mouse TRPC6 channel, confirmation, selectivity assay for TRPC4 inhibitor project, cell-based, HEK293, membrane potential dye, duplicate (AID 434948;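 active = active in primary screen and both duplicates, each dropping signal beyond three positive-control SD with fluorescence still positive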); conditions: HEK293 TRPC6, membrane potential dye fluorescence, at 10 µM; inhibition: active compounds read high, stimulated with maximal-effect acetylcholine unless noted; outcome: stimulated with maximal-effect acetylcholine unless noted
Short transient receptor potential channel 6 (Mus musculus), sequence (Q61143 whole entry, looked up): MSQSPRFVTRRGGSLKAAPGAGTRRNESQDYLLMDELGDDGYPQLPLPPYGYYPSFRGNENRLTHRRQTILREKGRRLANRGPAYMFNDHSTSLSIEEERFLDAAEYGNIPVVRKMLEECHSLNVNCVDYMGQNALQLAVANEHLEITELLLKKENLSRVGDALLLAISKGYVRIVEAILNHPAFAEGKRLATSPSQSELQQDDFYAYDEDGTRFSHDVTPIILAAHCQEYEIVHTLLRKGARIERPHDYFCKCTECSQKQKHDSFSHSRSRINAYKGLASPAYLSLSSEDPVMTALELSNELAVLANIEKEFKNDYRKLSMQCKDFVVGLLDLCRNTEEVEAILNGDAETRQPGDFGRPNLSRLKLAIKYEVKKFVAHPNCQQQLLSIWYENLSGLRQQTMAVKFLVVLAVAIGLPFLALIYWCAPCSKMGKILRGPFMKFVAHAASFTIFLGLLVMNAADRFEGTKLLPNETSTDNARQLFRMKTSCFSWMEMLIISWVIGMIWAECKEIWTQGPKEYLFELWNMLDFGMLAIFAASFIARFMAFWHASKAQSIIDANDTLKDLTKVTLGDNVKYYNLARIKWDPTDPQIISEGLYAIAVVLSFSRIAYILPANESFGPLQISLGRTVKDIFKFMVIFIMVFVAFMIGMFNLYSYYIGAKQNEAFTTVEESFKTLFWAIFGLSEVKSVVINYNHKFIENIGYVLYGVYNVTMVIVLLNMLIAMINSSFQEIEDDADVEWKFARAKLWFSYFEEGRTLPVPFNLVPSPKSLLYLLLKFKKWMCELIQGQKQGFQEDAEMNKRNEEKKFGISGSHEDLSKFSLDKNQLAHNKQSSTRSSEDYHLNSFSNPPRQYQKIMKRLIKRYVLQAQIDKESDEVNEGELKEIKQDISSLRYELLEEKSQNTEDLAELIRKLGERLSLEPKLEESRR

[10] = target: Short transient receptor potential channel 6 (Mus musculus) (UniProt Q61143); experiment: activation of mouse TRPC6 channel, confirmation, selectivity assay for TRPC4 activator project, cell-based, HEK293, membrane potential dye, duplicate (AID 434950;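 active = membrane potential signal rise above negative control mean plus 3 SD in both duplicates, also active in the earlier TRPC4 screen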;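 as to activation: 0% = buffer only wells and 100% = acetylcholine maximal-effect wells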); conditions: HEK293 TRPC6, membrane potential fluorescence, at 10 µM; active compounds read high
[11] = target: Short transient receptor potential channel 6 (Mus musculus) (UniProt Q61143); experiment: TRPC6 potentiation by TRPC4 potentiator hits, confirmation, selectivity assay for TRPC4 potentiator project, HEK293 cells, membrane potential dye, duplicate (AID 434952); conditions: HEK293 TRPC6, membrane potential dye fluorescence, at 10 µM; maximal acetylcholine added after compound unless noted
[12] = target: Short transient receptor potential channel 4 (Mus musculus) (UniProt Q9QUQ5); experiment: calcium flux activators in TRPC4/5HT1a cells, counter-screen for TRPC4 activator project, cell-based, second counter screen, HEK293 TRPC4/5HT1a, Fluo-4 (AID 434977;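 active = calcium signal rise above buffer-control mean plus 5 SD in both duplicates, and also a hit in the primary screen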;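 as to activation: plate controls were assay buffer for no effect and maximal serotonin response for full effect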); conditions: Fluo-4 calcium flux, at 10 µM; active compounds read high
[13] = calcium flux inhibitors in TRPC4/5HT1a cells, confirmation, counter-screen for TRPC4 inhibitor project, cell-based, second counter screen, HEK293 TRPC4/5HT1a, Fluo-4 (AID 434978;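 active = primary screen active whose calcium signal fell more than 3 SD beyond the full-serotonin control mean in both duplicate plates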;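 also: serotonin given first at submaximal then at maximal dose after compound preincubation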); conditions: Fluo-4 calcium flux, at 10 µM; inhibition: active compounds read high, serotonin added to trigger calcium flux unless noted; outcome: serotonin added to trigger calcium flux unless noted
[14] = tested on: TRPC4 (mouse), co-expressed with 5HT1a in HEK293; experiment: calcium flux potentiators in TRPC4/5HT1a cells, confirmation, counter-screen for TRPC4 potentiator project, cell-based, second counter screen, HEK293 TRPC4/5HT1a, Fluo-4 (AID 434979;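 active = signal rise over 3 SD above mean of control wells given weak agonist, in both repeats and first screen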); conditions: Fluo-4 calcium flux, at 10 µM; outcome: serotonin added at its EC20 dose unless noted; potentiation: active compounds read high, serotonin added at its EC20 dose unless noted
[15] = calcium flux activation in mu-opioid HEK293 cells, confirmation, counter-screen for TRPC4 activator project, cell-based, HEK293 mu-opioid receptor line (AID 449723;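 active = hit in primary screen, with calcium signal over 5 SD above buffer well mean in both duplicates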;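 also: counter screen cells carry the mu-opioid receptor alone and lack TRPC4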); conditions: Fluo-4 calcium fluorescence, at 10 µM; active compounds read high
[16] = calcium flux enhancement in mu-opioid HEK293 cells, confirmation, counter-screen for TRPC4 allosteric potentiator project, cell-based, HEK293 mu-opioid receptor line (AID 449724;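 active = calcium signal rise more than 3 SD above the low-dose agonist control mean, in both duplicate plates and the primary screen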); conditions: Fluo-4 calcium flux, at 10 µM; compound added before EC20 DAMGO stimulus unless noted

Measured: activation

COc1ccc(C2NCCc3[nH]cnc32)cc1 (configuration not stated)
active: [1] 220% | [2] 68% | [12] 49.5%
inactive: [3] | [4] | [5] | [6] | [7] | [8] | [9] | [10] | [11] | [13] | [14] | [15] | [16]

c1ccc2sc(C3CCCNC3)nc2c1 (configuration not stated)
inactive: [3] | [4] | [5] | [6] | [7] | [8] | [9] | [11] | [13] | [14] | [15] | [16]
active: [1] 170% | [2] 115% | [10] 44% | [12] 95.3%

Cc1ccc(C)c(NC(=S)NCCc2cnc[nH]2)c1
active: [1] 137% | [12] 69.3%
inactive: [2] | [3] | [4] | [5] | [6] | [7] | [8] | [9] | [10] | [11] | [13] | [14] | [15] | [16]

C[C@H]1OC[C@@H](C[N+](C)(C)C)O1
active: [1] 152% | [2] 99% | [10] 96% | [12] 85% | [15] 87.7%
inactive: [3] | [4] | [5] | [6] | [7] | [8] | [9] | [11] | [13] | [14] | [16]

CCOC(=O)C1(c2ccccc2)CCN(CCC(=O)Nc2ccccc2OC)CC1
inactive: [2] | [3] | [4] | [5] | [6] | [7] | [8] | [9] inactive [setting not given] | [11] inactive [setting not given] | [12] | [13] inactive [setting not given] | [14] inactive [setting not given] | [15] | [16] inactive [setting not given]
active: [1] 70% | [10] 62%

Cc1ccc(Cl)cc1N1CCN(CCN)CC1
active: [1] 131% | [2] 119% | [12] 53.8%
inactive: [3] | [4] | [5] | [6] | [7] | [8] | [9] | [10] | [11] | [13] | [14] | [15] | [16]

CC1(C)CC(CCNCc2ccc3c(c2)OCO3)(Cc2ccccc2)CCO1 (configuration not stated)
active: [1] 169% | [10] 70% | [12] 5.46%
inactive: [2] | [3] | [4] | [5] | [6] | [7] | [8] | [9] | [11] | [13] | [14] | [15] | [16]
